Measurements as given in PubChem BioAssay AID1851 (National Center for Advancing Translational Sciences (NCATS), 2009).
Out of some 16,000 compounds screened, about 5,700 (36%) were called active. Roughly 24% stayed inconclusive and do not appear here. Some of the results follow. A number with no mark means an inactive call. Calls come from the whole dose curve; as a rule, active = well fitted curve in the direction sought with a large enough effect; inconclusive = small, poorly fitted or top-dose-only effect, or effect the other way; inactive = no such curve, though single readings can be large or run the other way.

target: Cytochrome P450 1A2 (Homo sapiens) (UniProt P05177); assay: Cytochrome panel assay with activity outcomes; details: recombinant CYP, pro-luciferin dealkylation, luminescence, p450-cyp1a2; series mostly up to 57.1 µM
% is set by controls: 0 for no effect and ±100 for the full control effect.

Chain of Cytochrome P450 1A2 (Homo sapiens) (P05177 whole entry, looked up): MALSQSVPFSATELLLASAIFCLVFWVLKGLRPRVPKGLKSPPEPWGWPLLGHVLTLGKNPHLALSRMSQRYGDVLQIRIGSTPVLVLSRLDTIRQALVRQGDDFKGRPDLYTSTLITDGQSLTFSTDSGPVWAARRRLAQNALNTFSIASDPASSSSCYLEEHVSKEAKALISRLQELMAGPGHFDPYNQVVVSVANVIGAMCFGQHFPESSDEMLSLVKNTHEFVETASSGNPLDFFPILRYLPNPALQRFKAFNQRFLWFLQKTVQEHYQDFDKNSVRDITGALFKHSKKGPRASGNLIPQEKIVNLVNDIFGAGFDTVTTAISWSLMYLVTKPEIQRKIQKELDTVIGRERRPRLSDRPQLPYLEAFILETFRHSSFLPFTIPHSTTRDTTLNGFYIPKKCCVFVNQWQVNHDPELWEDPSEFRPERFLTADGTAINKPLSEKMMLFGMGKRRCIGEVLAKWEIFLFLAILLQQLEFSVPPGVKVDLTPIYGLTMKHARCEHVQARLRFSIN

| SMILES | AC50 | activity, negative = inhibition |
| --- | --- | --- |
| COc1ccc(-n2c(=O)c(-c3cccs3)nc3cnc(Nc4cccc(OC)c4)nc32)cc1 | inactive | – |
| O=C(CCCN1C(=O)C2C3C=CC(C3)C2C1=O)N1CCN(c2ccccc2)CC1 (stereo not drawn) | inactive | – |
| O=C(Nc1ccc(Nc2ccc3c(c2)C(=O)c2ccccc2C3=O)c2c1C(=O)c1ccccc1C2=O)c1ccccc1 | 1580 nM (active) | – |
| Cc1cc(C)nc(SCCc2cccc[n+]2C)n1 | – | -18.6% [at 2.29 µM] |
| Clc1ccccc1CSc1nnc(/C=C/c2ccccc2)o1 | 1260 nM (active) | – |
| Cc1ccc(CS(=O)(=O)CCC(=O)NCCCN2CCCC2=O)cc1 | inactive | – |
| COc1ccccc1-c1cc(NCc2cccs2)ncn1 | 1580 nM (active) | – |
| Cc1cc(Cc2c(C)c(C)c(Cc3cc(C)cc(C(C)(C)C)c3O)c(C)c2C)c(O)c(C(C)(C)C)c1 | – | 4.96% [at 2.29 µM] |
| C[N+](C)(C)CCCCCNCC12CC3CC(CC(C3)C1)C2 | inactive | – |
| CCC(C)(C)n1nnnc1C(c1ccc(C)cc1)N1CCC(C)CC1 (stereo not drawn) | inactive | – |
| O=C1NCC2(CCN(CCc3ccccc3)CC2)O1 | inactive | – |
| CC(=O)Nc1ccc(NC2=Nc3ccccc3N3C2=Nc2c(c(C)nn2-c2ccccc2)C3c2ccccc2)cc1 (stereo not drawn) | inactive | – |
| NC1(C(=O)O)C[C@H](C(=O)O)[C@H](C(=O)O)C1 (stereo partly drawn) | inactive | – |
| CN(C)CCN1C(=O)C(O)=C(C(=O)c2cc3ccccc3o2)C1c1ccccn1 (stereo not drawn) | inactive | – |
| N#Cc1cccc(NC(=O)N2CCC3(CC2)CCN(C(=O)c2cccc(F)c2)CC3)c1 | inactive | – |
| COc1ccc(/C=C/C(=O)Nc2cc(C(F)(F)F)ccc2Cl)cc1 | 447 nM (active) | – |
| O=C(O)CSc1cc(C(F)(F)F)nc(-c2ccccn2)n1 | inactive | – |
| CCOc1ccc(NC(=S)N(Cc2ccc(N(C)C)cc2)Cc2ccco2)cc1 | 1260 nM (active) | – |
| Nc1nc(=S)[nH]c2c1C1(CCCC1)Cc1ccccc1-2 | 891 nM (active) | – |
| COc1cc(O)oc1C=Nc1ccc(C(F)(F)F)cc1 | 501 nM (active) | – |
| CCNc1ncc2ncc(=O)n(Cc3ccc(F)cc3)c2n1 | 1000 nM (active) | – |
| COc1ccccc1CNc1ncnc2ccc(-c3ccc4c(c3)OCO4)cc12 | 794 nM (active) | – |
| COc1nc(C)nc(Cl)c1NC1=NCCN1 | inactive | – |
| N[C@@](CC(=O)O)(Cc1ccccc1)C(=O)O | – | -13.4% [at 2.29 µM] |

| SMILES | AC50 | activity, negative = inhibition |
| --- | --- | --- |
| CCCCNC(=O)c1cc2nc3c(c(C(F)(F)F)n2n1)CCc1ccccc1-3 | 2510 nM (active) | – |
| CCC(=O)NC(=S)N1CCN(c2ccc([N+](=O)[O-])cc2Cl)CC1 | 12600 nM (active) | – |
| O=C(O)CN1CCN(Cc2ccccc2)C1=O | inactive | – |
| O=C1[C@@H]2[C@H]3[C@H](O)[C@H](O)C/C(=N/OC[C@@H](O)COCc4ccco4)[C@H]3CC[C@H]2C(=O)N1c1ccc(F)cc1F | – | 0.735% [at 11.4 µM] |
| O=C(NCCN1CCCC1)C1(S(=O)(=O)c2ccc(Cl)cc2)CC1 | inactive | – |
| COc1ccccc1CNc1ccnc(-c2c(C)noc2C)n1 | 398 nM (active) | – |
| O=c1cc(N2CCN(c3ccccc3)CC2)[nH]c(=O)n1C1CCCCC1 | inactive | – |
| CC[C@]1(C)CC(=O)NC1=O | inactive | – |
| O=C(O)c1cc(C(=O)C(=O)c2cc(C(=O)O)c(O)c3ccccc23)c2ccccc2c1O | – | -6.52% [at 11.4 µM] |
| Cc1noc(C)c1-c1nc(NCCN2CCOCC2)c2ccccc2n1 | 2510 nM (active) | – |
| COc1ccc(/C=N/NC(=S)NC2CCS(=O)(=O)C2)cc1OC (stereo not drawn) | 6310 nM (active) | – |
| C[C@@](N)(Cc1ccc(O)cc1)C(=O)O | inactive | – |
| COc1cccc(CN2C(=O)N(C(C)C)C(N(O)C(=O)NC(C)C)C2(C)C)c1OC (stereo not drawn) | inactive | – |
| COc1cccc(CNCc2ccc(SC)cc2)c1OC | 15800 nM (active) | – |
| Cc1c(C=O)c2ccccn2c1C(=O)c1ccncc1 | 1120 nM (active) | – |
| O=C(Cn1nnc2ccccc21)N1CCCCC1 | inactive | – |
| Cn1c(CN2CCCC2)nc2cc(NC(=O)C3CCCCC3)ccc21 | inactive | – |
| COc1ccc(S(=O)(=O)N2CCc3ccccc3C2)cc1OC | inactive | – |
| Cc1cccc(CNc2nc(-c3ccc4c(c3)OCO4)nc3ccccc23)c1 | 631 nM (active) | – |
| FC(F)(F)c1cccc(NC(=S)Nc2cccc(Cl)c2)c1 | 5010 nM (active) | – |
| Cc1cc(NC(=O)Nc2ccc3c(ccn3C)c2)sn1 | 5010 nM (active) | – |
| N#CC(c1ccc(Cl)cc1)c1nc2ccccc2nc1C(F)(F)F (stereo not drawn) | 1580 nM (active) | – |
| CCN(CC)CC#CCOC(=O)[C@@](O)(c1ccccc1)C1CCCCC1 | 3980 nM (active) | – |
| COCCn1c(=O)cnc2cnc(Nc3cccc(OC)c3)nc21 | 794 nM (active) | – |
